Source: PubChem BioAssay AID1985 (Southern Research Specialized Biocontainment Screening …, 2009)
The whole screen tested about 2,300 compounds, of which about 1,000 (43%) were called active. The rule behind the calls is not given here. The set was probably picked from earlier hits. The list shows a part of the results. Results with a measured potency or affinity are listed apart.

Assay: PhoP regulon inhibitor project modified counter assay, GFP fluorescence readout, dose response (AID 1985)
Details: S. Typhi, 4 h; series mostly up to 150 µM

| Structure (SMILES) | outcome |
| --- | --- |
| O=C(c1cc2c(s1)-c1ccccc1S(=O)(=O)C2)N1CCN(Cc2ccccc2)CC1 | inactive |
| COc1cccc(OC)c1C(=O)Nc1ccc(N2CCN(S(C)(=O)=O)CC2)cc1 | inactive |
| COCc1ccc(C(=O)Nc2ccc(C(=O)O)cc2)o1 | inactive |
| COC(=O)C1=C(C)N(C2CCCC2)C(=O)C1(NC(C)=O)C(F)(F)F (stereo unspecified) | inactive |
| NC(=O)c1cc(C(=O)c2cccc(Cl)c2Cl)c[nH]1 | inactive |
| Cc1cnc(C(=O)Nc2nnc(C)s2)cn1 | inactive |
| O=C1C=C(Nc2ccccc2O)c2ccccc2C1=O | inactive |
| CCCCOc1ccc(CN2CCC(O)CC2)cc1 | inactive |
| CCCCCCOc1ccc(N2C(=O)CC(SC(=NCC)NCC)C2=O)cc1 (stereo unspecified) | inactive |
| CN(C)CCCN1c2ccccc2Sc2ccc(C(F)(F)F)cc21 | inactive |
| O=C1NC(=S)S/C1=C1\Sc2ccccc2N1CCCS(=O)(=O)O | inactive |
| O=C(Cc1ccc(F)cc1)NC1CCCC1 | inactive |
| Cc1ccc(C)c(NC(=O)c2ccccc2O)c1 | inactive |
| Cc1ccc(C)c(OCc2ccc(C(=O)NN)o2)c1 | inactive |
| Cn1ncc(N=Cc2ccccc2O)c1C(=O)N1CCOCC1 | inactive |
| O=C(NC1CCCCC1)c1ccc(S(=O)(=O)NCc2cccnc2)cc1 | inactive |

| Structure (SMILES) | outcome |
| --- | --- |
| Cc1nc(-c2ccc(C(=O)N3CCOCC3)cc2)cs1 | inactive |
| C[C@]1(OC(=O)/C=C/c2ccccc2)C[C@@H](O)[C@]2(O)C=CO[C@@H](O[C@@H]3O[C@H](CO)[C@@H](O)[C@H](O)[C@H]3O)[C@@H]21 | inactive |
| C1=Nc2ccccc2CN1c1ccccc1 | inactive |
| COc1ccc(C(C(=O)Nc2ccc(C(C)C)cc2)N(Cc2ccco2)C(=O)CC2NC(=O)NC2=O)cc1 (stereo unspecified) | inactive |
| Cc1ncc([N+](=O)[O-])n1CC(=O)NC1CCCC1 | inactive |
| CC(=O)NS(=O)(=O)c1ccc(Nc2ccc([N+](=O)[O-])c3nonc23)cc1 | inactive |
| CC1=C([N+](=O)[O-])C(c2ccccc2)C2=C(N1)c1ccccc1C2=O (stereo unspecified) | inactive |
| O=C1CC(=O)CC(c2ccco2)C1 | inactive |
| COc1ccccc1C(=O)Nc1nnc(-c2ccc(F)cc2)o1 | inactive |
| N#CC1=C2N=C(N)c3ccccc3N2C2=C(C(=O)CCC2)C1c1cccc(Cl)c1 (stereo unspecified) | inactive |
| O=C1c2ccccc2NC(c2cccc([N+](=O)[O-])c2)N1CCc1ccccc1 (stereo unspecified) | inactive |
| CCS(=O)(=O)N1CCN(C(=O)c2ccco2)CC1 | inactive |
| COc1cc(S(=O)(=O)N2CCN(C(=O)c3ccco3)CC2)c(OC)cc1C | inactive |
| COc1ccccc1NC(=O)Cn1nc(-c2ccncc2)nc1SCC(=O)NC1CCCC1 | inactive |
| O=C(CCNS(=O)(=O)c1cccc2nonc12)N1CCN(c2cccc(Cl)c2)CC1 | inactive |
